Compounds with a hit are over-represented: about 28% of the library has one in this group of screens.
PLK1 inh: inhibitors of human PLK1 kinase | P53350 | recombinant PLK1 kinase, TR-FRET peptide phosphorylation | inhibition, % at 10 µM | hit rate 0.53% among 97,000;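 active means inhibition of 50% or more in the single-concentration screen; inactive means inhibition below 50%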;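 further: 0% = DMSO max control and 100% = H-89 dihydrochloride min control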
CYP2C9 inh: inhibitors of human CYP2C9; P11712; hit rate 20% among 96,000; CYP2C9 Supersomes, luciferin-H conversion, luminescence; inhibition, % at 5 µM;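 active means blocking of liver enzyme CYP2C9 beyond about 50% at 5 µM, limit read from the data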
CYP2C19 act: increases human CYP2C19 enzyme activity. P33261. recombinant CYP2C19, luciferin-H EGE luminescence; hits give high values; 0 = fully inhibited enzyme, 1 = untreated enzyme. activation factor at 5 µM. 96,000 tested, under 10 active. AID 1025;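 active means activation factor of at least 2 at 5 µM in the primary screen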;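 further: 0 = wells with 2.5 mM tranylcypromine and 1 = vehicle-only wells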
PLK1 PBD inh: inhibitors of human Plk1 polo box domain binding; Plk1 PBD phosphopeptide binding, fluorescence polarization; inhibition, %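 (tested at about 20 µM)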; hit rate 0.13% among 97,000; in the data active means inhibition above about 34%, passing the limit was not always enough
CYP2C9 activ: activators of human CYP2C9; recombinant CYP2C9, luciferin-H conversion, luminescence; hits give high values; factor 1 = untreated enzyme, 0 = blocked; activation factor at 5 µM; hit rate 1.4% among 96,000; AID 1024;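 active means activation factor of 2 or more for CYP2C9 at a 5 µM dose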;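 further: 0 = sulfaphenazole-blocked wells and 1 = vehicle-only wells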
CYP2C19 inhib: inhibitors of human CYP2C19. P33261. CYP2C19 Supersomes, luciferin-H EGE luminescence, 30 min. inhibition, % at 5 µM. hit rate 21% among 96,000. AID 778;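 active means CYP2C19 inhibition above a set limit at 5 µM in the primary screen, cut at about 50% in these data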;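 further: plate controls were negative control wells for no effect and 2.5 mM tranylcypromine positive control for full effect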
* = called active by the depositor.

For CC(C)COC(=O)C1[C@H]2C(=O)N(Cc3cccs3)C[C@]23C=C[C@H]1O3 (some centres not stated) the results were PLK1 inh -4, CYP2C9 inh -3, CYP2C19 act 0.6, PLK1 PBD inh -1, CYP2C9 activ 1 and CYP2C19 inhib 41.
CC1=NN(c2ccccc2)C(=O)/C1=C\c1c(C)[nH]n(-c2ccccc2)c1=O was read as PLK1 inh 4, CYP2C9 inh 51*, CYP2C19 act 1, PLK1 PBD inh 4, CYP2C9 activ 0.5 and CYP2C19 inhib -5.
Screening Cc1cc(S(=O)(=O)N2CCN(c3ccccc3O)CC2)c(C)s1 returned PLK1 inh -8, CYP2C9 inh 30, CYP2C19 act 0.3, PLK1 PBD inh 13, CYP2C9 activ 0.7 and CYP2C19 inhib 71*.
`O=[N+]([O-])c1cnccc1Nc1ccccc1` gave PLK1 inh -3, CYP2C9 inh 92*, CYP2C19 act 0, PLK1 PBD inh 4, CYP2C9 activ 0.1 and CYP2C19 inhib 98*.
`O=C(c1ccco1)N1CCN(c2ncnc3c(-c4ccccc4)nsc23)CC1` gave PLK1 inh -7, CYP2C9 inh 14, CYP2C19 act 0.9, PLK1 PBD inh 1, CYP2C9 activ 0.9 and CYP2C19 inhib 6.
`CC(=O)c1cccc(-n2nnnc2SCC(=O)Nc2cccc(NC(=O)c3ccco3)c2)c1` gave PLK1 inh -8, CYP2C9 inh 55*, CYP2C19 act 0.2, PLK1 PBD inh -7, CYP2C9 activ 0.4 and CYP2C19 inhib 82*.
Screening CCCS(=O)(=O)c1c(S(=O)(=O)CCC)c2ccccn2c1C(=O)OC returned PLK1 inh -5, CYP2C9 inh 52*, CYP2C19 act 0.8, PLK1 PBD inh 1, CYP2C9 activ 0.5 and CYP2C19 inhib 20.
Screening CCOc1ccc(-c2[nH]ncc2Oc2ccccc2OCC)c(O)c1 returned PLK1 inh -8, CYP2C9 inh 88*, CYP2C19 act 0.1, PLK1 PBD inh 9, CYP2C9 activ 0.1 and CYP2C19 inhib 90*.
CCn1nnnc1SCC(=O)Nc1ccc(OC)cc1 was read as PLK1 inh -6 and PLK1 PBD inh -22.
For Cn1cc(S(=O)(=O)Nc2ccc(Br)cc2F)c(=O)n(C)c1=O the results were PLK1 inh 4, CYP2C9 inh 63*, CYP2C19 act 0.6, PLK1 PBD inh 18, CYP2C9 activ 0.4 and CYP2C19 inhib 42.
Cc1nn2cc(-c3ccc(-c4ccccc4)cc3)nc2s1 was read as PLK1 inh -6, CYP2C9 inh 5, CYP2C19 act 1, PLK1 PBD inh -11, CYP2C9 activ 1 and CYP2C19 inhib 4.
`CCOC(=O)Cc1cc(=O)n2[nH]c(C)c(-c3ccccc3)c2n1` gave PLK1 inh -1, CYP2C9 inh -5, CYP2C19 act 1.1, PLK1 PBD inh -2, CYP2C9 activ 1.1 and CYP2C19 inhib -11.
`O=C(CN1C(=O)C2CC=CCC2C1=O)NC1=NCCS1` (configuration not stated) gave PLK1 inh -2, CYP2C9 inh 2, CYP2C19 act 1, PLK1 PBD inh -25, CYP2C9 activ 1 and CYP2C19 inhib -1.
CCc1c(C)nc2ncnn2c1N1CCCC(C(=O)NCCc2ccccc2)C1 (configuration not stated) was read as PLK1 inh -11, CYP2C9 inh 35, CYP2C19 act 1, PLK1 PBD inh -18, CYP2C9 activ 0.6 and CYP2C19 inhib -2.
CC1(C(=O)O)Cc2ccccc2C(=O)O1 (configuration not stated) was read as PLK1 inh 1, CYP2C9 inh -3, CYP2C19 act 1, PLK1 PBD inh 11, CYP2C9 activ 1 and CYP2C19 inhib 0.
`COc1cc(C2=NOC(C(=O)N3CCN(c4ccc(F)cc4)CC3)C2)cc(OC)c1OC` (configuration not stated) gave PLK1 inh -6, CYP2C9 inh 13, CYP2C19 act 0.9, PLK1 PBD inh 5, CYP2C9 activ 0.9 and CYP2C19 inhib 12.
For CC(C)CCNC(=O)C1CCN(C(=O)N(C)C)CC1 the results were PLK1 inh -8, CYP2C9 inh -12, CYP2C19 act 0.9, PLK1 PBD inh -30, CYP2C9 activ 1.1 and CYP2C19 inhib 6.
O=C(Cn1cnc2ccccc2c1=O)c1ccc2c(c1)OCCO2 was read as PLK1 inh -90, CYP2C9 inh 19, CYP2C19 act 0.9, PLK1 PBD inh 0, CYP2C9 activ 0.8 and CYP2C19 inhib 12.
